This is an account of results in ChEMBL document CHEMBL1961873, “Compounds: GSK PKIS; Assays: Nanosyn kinase panel” (2012).

For assay [1], the target named is Mitogen-activated protein kinase 3 (Homo sapiens) (UniProt P27361). The following applies: at 1 µM.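 Note: values are mean percent inhibition of MAPK3.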
The target of assay [2] is SRSF protein kinase 3 (Homo sapiens) (UniProt Q9UPE1). The following applies: at 0.1 µM.
For assay [3] the target is unchanged. Conditions: at 1 µM.
Assay [4] concerns the target Mitogen-activated protein kinase 14 (Homo sapiens) (UniProt Q16539). The following applies: at 0.1 µM.
Assay [5] shares this target. Conditions: at 1 µM.
Assay [6] addresses Mitogen-activated protein kinase 11 (Homo sapiens) (UniProt Q15759). The following applies: at 0.1 µM.
For assay [7] the target is unchanged. Conditions: at 1 µM.
Assay [8] has as its target T1, Mitogen-activated protein kinase 13 (Homo sapiens) (UniProt O15264).
T1 sequence (whole entry): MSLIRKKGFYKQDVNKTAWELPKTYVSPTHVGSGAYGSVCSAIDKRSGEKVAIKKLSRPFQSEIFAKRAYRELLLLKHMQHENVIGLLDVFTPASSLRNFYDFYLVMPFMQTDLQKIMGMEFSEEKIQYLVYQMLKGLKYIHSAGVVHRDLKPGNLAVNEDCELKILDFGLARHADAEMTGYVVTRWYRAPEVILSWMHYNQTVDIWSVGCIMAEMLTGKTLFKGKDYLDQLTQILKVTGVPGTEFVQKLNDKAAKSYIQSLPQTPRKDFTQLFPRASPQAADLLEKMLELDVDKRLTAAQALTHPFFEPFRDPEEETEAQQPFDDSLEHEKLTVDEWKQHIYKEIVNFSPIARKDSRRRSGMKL
Conditions: at 0.1 µM.

Assay [9] has as its target T1, Mitogen-activated protein kinase 13 (Homo sapiens). The following applies: at 1 µM.
Assay [10] addresses T2, Mitogen-activated protein kinase 12 (Homo sapiens) (UniProt P53778).
T2 sequence (whole entry): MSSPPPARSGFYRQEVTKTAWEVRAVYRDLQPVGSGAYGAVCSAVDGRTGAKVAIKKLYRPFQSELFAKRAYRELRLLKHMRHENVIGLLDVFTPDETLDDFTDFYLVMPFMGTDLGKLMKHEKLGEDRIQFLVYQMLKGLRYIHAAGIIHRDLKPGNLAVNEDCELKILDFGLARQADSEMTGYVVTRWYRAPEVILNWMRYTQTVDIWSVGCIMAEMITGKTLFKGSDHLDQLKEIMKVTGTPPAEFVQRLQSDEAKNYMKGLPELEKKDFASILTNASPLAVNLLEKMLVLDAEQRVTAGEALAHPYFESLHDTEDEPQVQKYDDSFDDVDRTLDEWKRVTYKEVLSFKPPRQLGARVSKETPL
Conditions: at 0.1 µM.

Assay [11] concerns the target T2, Mitogen-activated protein kinase 12 (Homo sapiens). Conditions: at 1 µM.
The target of assay [12] is SRSF protein kinase 1 (Homo sapiens) (UniProt Q96SB4). The following applies: at 0.1 µM.
SRSF protein kinase 1 (Homo sapiens), sequence (Q96SB4 whole entry): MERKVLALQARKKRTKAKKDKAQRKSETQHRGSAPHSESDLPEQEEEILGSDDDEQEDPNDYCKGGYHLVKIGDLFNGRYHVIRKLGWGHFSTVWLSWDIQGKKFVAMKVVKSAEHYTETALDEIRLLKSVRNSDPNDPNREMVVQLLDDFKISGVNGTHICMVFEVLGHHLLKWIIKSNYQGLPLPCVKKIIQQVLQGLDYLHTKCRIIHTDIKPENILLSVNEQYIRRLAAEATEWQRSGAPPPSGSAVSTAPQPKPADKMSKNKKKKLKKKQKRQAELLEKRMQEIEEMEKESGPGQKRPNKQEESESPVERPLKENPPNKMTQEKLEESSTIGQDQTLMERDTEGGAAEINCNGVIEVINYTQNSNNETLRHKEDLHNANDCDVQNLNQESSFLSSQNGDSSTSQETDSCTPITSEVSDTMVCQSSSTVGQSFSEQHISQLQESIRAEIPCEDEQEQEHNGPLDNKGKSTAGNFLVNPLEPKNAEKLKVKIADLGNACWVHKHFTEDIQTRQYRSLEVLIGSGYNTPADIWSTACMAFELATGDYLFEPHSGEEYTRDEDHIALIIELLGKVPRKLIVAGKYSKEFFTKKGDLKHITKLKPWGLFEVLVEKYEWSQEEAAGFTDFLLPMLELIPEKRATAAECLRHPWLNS
The target is the same in assay [13]. Conditions: at 1 µM.
Assay [14] deals with Phosphatidylinositol 4,5-bisphosphate 3-kinase catalytic subunit alpha isoform (Homo sapiens) (UniProt P42336). The following applies: at 0.1 µM.
Phosphatidylinositol 4,5-bisphosphate 3-kinase catalytic subunit alpha isoform (Homo sapiens), sequence (P42336 whole entry, canonical isoform): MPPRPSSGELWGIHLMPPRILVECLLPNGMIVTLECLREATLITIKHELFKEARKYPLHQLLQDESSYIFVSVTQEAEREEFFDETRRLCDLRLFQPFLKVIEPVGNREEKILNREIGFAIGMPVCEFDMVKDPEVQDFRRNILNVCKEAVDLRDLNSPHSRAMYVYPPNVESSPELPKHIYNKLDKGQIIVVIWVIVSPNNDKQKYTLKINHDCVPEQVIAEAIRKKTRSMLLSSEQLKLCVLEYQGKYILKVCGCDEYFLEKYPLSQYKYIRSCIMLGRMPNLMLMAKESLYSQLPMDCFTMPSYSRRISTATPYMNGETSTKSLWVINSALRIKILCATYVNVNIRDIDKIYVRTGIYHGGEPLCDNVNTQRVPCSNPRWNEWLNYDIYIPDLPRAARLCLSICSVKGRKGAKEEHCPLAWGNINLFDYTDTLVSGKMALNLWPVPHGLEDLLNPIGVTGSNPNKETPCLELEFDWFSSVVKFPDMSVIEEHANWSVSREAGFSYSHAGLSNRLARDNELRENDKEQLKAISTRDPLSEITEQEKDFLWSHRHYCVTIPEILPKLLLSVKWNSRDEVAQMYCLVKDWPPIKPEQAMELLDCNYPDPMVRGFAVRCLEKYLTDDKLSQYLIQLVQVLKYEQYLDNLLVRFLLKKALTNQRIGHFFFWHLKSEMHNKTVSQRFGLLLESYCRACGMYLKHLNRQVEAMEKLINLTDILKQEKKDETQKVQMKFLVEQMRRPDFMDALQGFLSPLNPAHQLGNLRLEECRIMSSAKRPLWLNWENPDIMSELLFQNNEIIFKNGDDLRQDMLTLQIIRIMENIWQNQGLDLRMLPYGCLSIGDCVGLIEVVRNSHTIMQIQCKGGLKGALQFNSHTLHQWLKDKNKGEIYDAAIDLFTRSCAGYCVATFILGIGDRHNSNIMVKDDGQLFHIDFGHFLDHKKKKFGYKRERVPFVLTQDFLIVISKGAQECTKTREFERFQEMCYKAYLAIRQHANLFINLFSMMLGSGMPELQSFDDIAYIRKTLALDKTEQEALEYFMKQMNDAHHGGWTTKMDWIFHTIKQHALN
The target is the same in assay [15]. The following applies: at 1 µM.
The target in assay [16] is T3, Phosphatidylinositol 4,5-bisphosphate 3-kinase catalytic subunit delta isoform (Homo sapiens) (UniProt O00329).
T3 sequence (whole entry): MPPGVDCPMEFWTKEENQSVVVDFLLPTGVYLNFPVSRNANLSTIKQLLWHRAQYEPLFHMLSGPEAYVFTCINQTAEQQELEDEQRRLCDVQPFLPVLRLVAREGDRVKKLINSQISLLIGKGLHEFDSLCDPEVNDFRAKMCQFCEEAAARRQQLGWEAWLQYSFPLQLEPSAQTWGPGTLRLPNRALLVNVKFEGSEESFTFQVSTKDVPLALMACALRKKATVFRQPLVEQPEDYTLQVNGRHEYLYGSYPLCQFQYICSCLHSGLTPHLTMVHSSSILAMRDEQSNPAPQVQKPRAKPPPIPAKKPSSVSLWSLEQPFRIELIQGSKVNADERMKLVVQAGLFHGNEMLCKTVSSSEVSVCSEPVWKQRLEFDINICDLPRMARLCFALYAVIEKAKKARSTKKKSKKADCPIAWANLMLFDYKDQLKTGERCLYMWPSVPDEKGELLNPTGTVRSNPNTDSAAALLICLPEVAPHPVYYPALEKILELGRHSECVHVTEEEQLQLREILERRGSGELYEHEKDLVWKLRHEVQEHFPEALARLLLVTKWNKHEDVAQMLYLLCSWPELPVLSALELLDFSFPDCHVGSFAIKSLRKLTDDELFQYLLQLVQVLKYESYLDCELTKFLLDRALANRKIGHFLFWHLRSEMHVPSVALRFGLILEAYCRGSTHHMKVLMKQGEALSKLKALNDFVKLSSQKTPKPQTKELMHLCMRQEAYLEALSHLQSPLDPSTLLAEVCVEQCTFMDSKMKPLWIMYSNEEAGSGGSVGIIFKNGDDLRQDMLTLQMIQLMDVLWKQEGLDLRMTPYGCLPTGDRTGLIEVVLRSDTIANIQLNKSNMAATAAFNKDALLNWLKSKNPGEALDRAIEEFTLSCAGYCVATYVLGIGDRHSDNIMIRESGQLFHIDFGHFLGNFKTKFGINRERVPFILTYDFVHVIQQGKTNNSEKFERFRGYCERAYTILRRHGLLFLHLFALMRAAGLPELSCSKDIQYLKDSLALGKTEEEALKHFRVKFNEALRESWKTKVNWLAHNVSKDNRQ
The following applies: at 0.1 µM.

Assay [17] deals with T3, Phosphatidylinositol 4,5-bisphosphate 3-kinase catalytic subunit delta isoform (Homo sapiens). Conditions: at 1 µM.
For assay [18], the target named is Phosphatidylinositol 4-kinase beta (Homo sapiens) (UniProt Q9UBF8). Conditions: at 0.1 µM.
Phosphatidylinositol 4-kinase beta (Homo sapiens), sequence (Q9UBF8 2-816 limits assumed): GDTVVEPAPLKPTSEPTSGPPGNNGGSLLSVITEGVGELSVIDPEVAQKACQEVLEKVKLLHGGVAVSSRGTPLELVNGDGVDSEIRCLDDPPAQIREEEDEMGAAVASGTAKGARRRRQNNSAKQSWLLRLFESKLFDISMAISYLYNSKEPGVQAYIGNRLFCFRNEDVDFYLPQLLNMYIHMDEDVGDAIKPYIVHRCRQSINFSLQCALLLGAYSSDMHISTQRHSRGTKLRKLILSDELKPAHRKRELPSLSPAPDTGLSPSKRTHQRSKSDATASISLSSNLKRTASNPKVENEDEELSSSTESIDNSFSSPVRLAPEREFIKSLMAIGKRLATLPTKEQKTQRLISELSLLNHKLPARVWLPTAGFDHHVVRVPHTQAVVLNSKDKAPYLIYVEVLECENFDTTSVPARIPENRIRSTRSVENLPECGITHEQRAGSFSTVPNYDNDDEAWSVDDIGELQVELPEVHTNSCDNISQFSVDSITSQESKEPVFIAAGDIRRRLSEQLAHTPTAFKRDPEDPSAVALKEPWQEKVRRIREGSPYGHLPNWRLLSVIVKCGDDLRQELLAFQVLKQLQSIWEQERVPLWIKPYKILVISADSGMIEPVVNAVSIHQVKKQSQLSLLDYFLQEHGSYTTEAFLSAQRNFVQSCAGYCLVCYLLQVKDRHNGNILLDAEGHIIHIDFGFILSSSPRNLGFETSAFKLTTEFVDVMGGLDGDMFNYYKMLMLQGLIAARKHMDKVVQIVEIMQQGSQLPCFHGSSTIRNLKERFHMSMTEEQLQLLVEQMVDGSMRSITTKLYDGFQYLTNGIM
For assay [19] the target is unchanged. The following applies: at 1 µM.
Assay [20] deals with Sphingosine kinase 1 (Homo sapiens) (UniProt Q9NYA1). The following applies: at 0.1 µM.
Sphingosine kinase 1 (Homo sapiens), sequence (Q9NYA1 whole entry): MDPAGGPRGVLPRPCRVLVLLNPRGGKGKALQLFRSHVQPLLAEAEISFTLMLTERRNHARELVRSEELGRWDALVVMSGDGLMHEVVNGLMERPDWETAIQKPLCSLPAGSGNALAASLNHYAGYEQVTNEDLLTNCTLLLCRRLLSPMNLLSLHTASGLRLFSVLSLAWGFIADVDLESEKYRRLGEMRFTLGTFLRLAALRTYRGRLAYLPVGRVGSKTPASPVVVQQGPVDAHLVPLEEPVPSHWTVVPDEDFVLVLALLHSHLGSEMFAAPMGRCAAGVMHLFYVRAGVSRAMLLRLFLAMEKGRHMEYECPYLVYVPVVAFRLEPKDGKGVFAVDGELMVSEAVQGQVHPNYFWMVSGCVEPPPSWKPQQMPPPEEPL

Molecules are shown by their SMILES.

SRSF protein kinase 3 (Homo sapiens), sequence (Q9UPE1 whole entry): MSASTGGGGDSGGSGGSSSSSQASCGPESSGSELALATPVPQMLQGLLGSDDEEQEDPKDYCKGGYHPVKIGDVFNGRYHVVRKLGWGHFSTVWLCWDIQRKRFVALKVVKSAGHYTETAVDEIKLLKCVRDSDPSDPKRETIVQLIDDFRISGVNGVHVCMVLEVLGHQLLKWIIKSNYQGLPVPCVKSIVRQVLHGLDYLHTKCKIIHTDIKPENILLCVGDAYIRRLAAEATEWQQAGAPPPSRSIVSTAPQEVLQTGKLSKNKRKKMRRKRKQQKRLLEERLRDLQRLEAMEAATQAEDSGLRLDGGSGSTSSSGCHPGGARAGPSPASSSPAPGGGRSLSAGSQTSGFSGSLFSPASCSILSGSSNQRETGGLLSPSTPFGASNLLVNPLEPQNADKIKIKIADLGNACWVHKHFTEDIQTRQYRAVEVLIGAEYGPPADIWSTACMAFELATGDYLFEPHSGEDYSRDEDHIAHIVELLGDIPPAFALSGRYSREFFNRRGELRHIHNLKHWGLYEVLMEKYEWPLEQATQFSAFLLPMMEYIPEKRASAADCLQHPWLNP
Mitogen-activated protein kinase 11 (Homo sapiens), sequence (Q15759 whole entry): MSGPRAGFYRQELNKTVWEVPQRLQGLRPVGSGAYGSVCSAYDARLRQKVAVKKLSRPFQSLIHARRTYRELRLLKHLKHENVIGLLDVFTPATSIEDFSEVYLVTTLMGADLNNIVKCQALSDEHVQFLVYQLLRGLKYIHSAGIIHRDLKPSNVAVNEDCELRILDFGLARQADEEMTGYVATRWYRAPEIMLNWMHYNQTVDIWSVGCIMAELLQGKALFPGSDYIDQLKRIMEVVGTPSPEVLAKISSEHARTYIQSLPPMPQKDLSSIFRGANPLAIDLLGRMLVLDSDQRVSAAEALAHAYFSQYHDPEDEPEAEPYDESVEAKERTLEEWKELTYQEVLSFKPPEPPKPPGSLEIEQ
Mitogen-activated protein kinase 3 (Homo sapiens), sequence (P27361 whole entry): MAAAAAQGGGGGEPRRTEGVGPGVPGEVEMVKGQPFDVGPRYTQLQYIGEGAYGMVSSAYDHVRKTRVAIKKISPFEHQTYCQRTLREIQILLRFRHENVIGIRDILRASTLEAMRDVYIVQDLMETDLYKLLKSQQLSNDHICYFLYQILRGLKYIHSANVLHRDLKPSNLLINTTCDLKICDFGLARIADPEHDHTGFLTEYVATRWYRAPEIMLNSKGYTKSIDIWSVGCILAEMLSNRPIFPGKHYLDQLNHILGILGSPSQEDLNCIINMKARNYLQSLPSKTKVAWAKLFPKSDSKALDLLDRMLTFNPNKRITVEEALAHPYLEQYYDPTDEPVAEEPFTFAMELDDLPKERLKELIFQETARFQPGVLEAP
Mitogen-activated protein kinase 14 (Homo sapiens), sequence (Q16539 whole entry): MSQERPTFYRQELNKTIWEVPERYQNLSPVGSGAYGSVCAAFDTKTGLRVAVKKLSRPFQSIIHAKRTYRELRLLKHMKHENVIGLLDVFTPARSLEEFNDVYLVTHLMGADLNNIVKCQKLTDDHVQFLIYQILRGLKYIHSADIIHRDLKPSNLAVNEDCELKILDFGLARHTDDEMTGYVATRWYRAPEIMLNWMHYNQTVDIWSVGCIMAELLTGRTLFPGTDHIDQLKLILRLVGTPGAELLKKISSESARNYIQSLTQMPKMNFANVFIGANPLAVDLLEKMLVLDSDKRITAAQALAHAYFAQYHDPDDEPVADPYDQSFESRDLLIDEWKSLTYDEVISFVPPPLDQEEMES

A word on the inhibition: it is the change of the read-out against control, counted positive when it falls. As to `Fc1ccc(-c2nn3ccccc3c2-c2ccncc2)cc1`, the inhibition in assay [1] was 0.82%; in [2] it was -2.15%; in [3], 1.26%; in assay [4], 41.4%; in assay [5], 81.2%; in assay [6], 7.33%. The inhibition is 38.7% in assay [7]; -0.3% in assay [8]; 0.46% in [9]; 1.66% in assay [10]; 1.62% in [11]; -2.12% in [12]. The inhibition in [13] is -2.82%; in assay [14], 0.14%; in assay [15], 1.14%; in assay [16], 0.32%; in assay [17], 2.31%; in [18] it was -1.2%. Further, the inhibition in assay [19] is 1.37%; in assay [20] it was -0.49%.
As to `FC(F)(F)c1cccc(-c2nn3ncccc3c2-c2ccnc(Nc3ccc4c(c3)OCCO4)n2)c1`, the inhibition in [1] was 2.04%; in assay [2] it was -0.87%; in [3] it was -0.58%; in [4], 30%; in assay [5] it was 73.7%; in assay [6], 14.1%. For the same compound, the inhibition is 52.2% in [7]; 0.07% in assay [8]; 3.46% in assay [9]; 3.07% in [10]; 2.93% in [11]; -2.68% in assay [12]. Also, the inhibition in assay [13] was -5.33%; in [14], 1.87%; in assay [15] it was 3.02%; in assay [16], 1.36%; in assay [17] it was 4%; in assay [18], -4.9%. Besides, the inhibition in [19] was 3.59%; in assay [20] it was -1.16%.
With `c1cc(-c2cnn3nc(N4CCOCC4)ccc23)nc(NC2CC2)n1`, the inhibition was determined as 3.9% in [1]; 2.15% in [2]; 9.24% in [3]; 6.66% in [4]; 16.6% in assay [5]; 3.09% in assay [6]. Besides, the inhibition was 13.1% in assay [7]; 6.27% in assay [8]; 19.7% in assay [9]; 0.63% in assay [10]; 13.6% in assay [11]; -1.17% in [12]. Moreover, the inhibition in [13] came out at 1.29%; in assay [14], 2.09%; in [15] it was 6.22%; in assay [16], 1.85%; in assay [17] it was 4.21%; in [18], 0.77%. Besides, the inhibition in assay [19] was 21%; in [20] it was -1.93%.
With `COc1cc2ncn(-c3cc(OCc4ccccc4C(F)(F)F)c(C(=O)N(C)C)s3)c2cc1OC`, the inhibition in [1] is -0.07%; in assay [2] it was -2.08%; in [3], -1.83%; in assay [4] it was 7.43%; in assay [5], 1.82%; in assay [6], -4.05%. The inhibition in assay [7] is 1.82%; in [8] it was -0.21%; in assay [9], 0.14%; in assay [10] it was 0.9%; in [11], 0.94%; in assay [12], -1.25%. Besides, the inhibition in assay [13] is -2.46%; in assay [14], 0.78%; in assay [15] it was 1.16%; in [16] it was 0.51%; in [17], 2.3%; in [18], 2.07%. The figures for the inhibition in assay [19] and in assay [20] were 0.96% and 2.3%, respectively.
For the compound `CCn1c(-c2nonc2N)nc2c(C#CC(C)(C)O)nc(OC[C@H](N)c3ccccc3)cc21`, the inhibition was 2.26% in assay [1]; 3.21% in [2]; -2.11% in assay [3]; 4.73% in [4]; 7.11% in assay [5]; 3.41% in assay [6]. Also, the inhibition is 4.89% in assay [7]; 1.8% in assay [8]; 1.9% in assay [9]; 2.38% in assay [10]; 3.95% in [11]; -2.57% in [12]. Further, the inhibition in assay [13] was -1.89%; in assay [14], 1.03%; in assay [15], 1.06%; in assay [16] it was 0.44%; in assay [17], 1.52%; in assay [18], -2.33%. The inhibition in assay [19] turned out to be 0.6%; in [20], 0.65%.
Regarding `CN(C)CCOc1ccc(-c2nc(-c3ccncc3)c(-c3ccc4c(c3)CC/C4=N\O)[nH]2)cc1`, the inhibition in [1] is 3.36%; in assay [2] it was 1.13%; in assay [3], 1.14%; in assay [4], 3.87%; in assay [5] it was 15.9%; in assay [6], 2.37%. Besides, the inhibition in assay [7] was 6.69%; in [8], 0.98%; in assay [9] it was 4.84%; in assay [10], 1.54%; in [11] it was 1.28%; in assay [12] it was -0.47%. Further, the inhibition in assay [13] was -0.41%; in [14], 3.08%; in [15] it was 3.29%; in assay [16] it was 1.62%; in [17] it was 4.12%; in [18] it was -1.17%. The inhibition in assay [19] was -2.78%; in assay [20] it was 11.7%.
Turning to `O=S(=O)(CCNCc1ccc(-c2ccc3ncnc(Nc4ccc(OCc5cccc(F)c5)c(Cl)c4)c3c2)o1)c1ccccc1`, the inhibition in [1] was 6%; in assay [2], -1.7%; in assay [3], 3.71%; in [4] it was 16.1%; in assay [5], 14%; in assay [6], 6.03%. Moreover, the inhibition in assay [7] is 6.99%; in assay [8] it was 6.05%; in [9], 5.53%; in assay [10], 3.55%; in assay [11], 5.41%; in assay [12], -1.17%. Besides, the inhibition was -1.46% in assay [13]; 5.28% in assay [14]; 5.59% in assay [15]; 0.47% in assay [16]; 6.33% in assay [17]; -6.34% in [18]. Moreover, the figures for the inhibition in assay [19] and in assay [20] were -9.91% and 1.07%, respectively.
